The record followed here is PubChem BioAssay (Tox21).

Experiment [1] deals with Nuclear receptor subfamily 1 group I member 3 (Homo sapiens) (UniProt Q14994). The experiment is described as follows: qHTS assay to identify small molecule agonists of the constitutive androstane receptor (CAR) signaling pathway (AID 1224839). Further: nearly all actives have a fitted effect of over 15% in size. Further: potency means the concentration at half of the fitted maximal effect.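 On activation: HepG2 cells stably carrying human CAR and a CYP2B6 luciferase reporter; series mostly up to about 92 µM.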 The method in brief: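 Luminescence read-out (ONE-Glo, 30 min, room temperature) from double-stable HepG2-CYP2B6-hCAR cells exposed 24 h to 15-point compound series in presence of 0.75 uM PK11195 final.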
Chain of Nuclear receptor subfamily 1 group I member 3 (Homo sapiens) (Q14994 whole entry, looked up): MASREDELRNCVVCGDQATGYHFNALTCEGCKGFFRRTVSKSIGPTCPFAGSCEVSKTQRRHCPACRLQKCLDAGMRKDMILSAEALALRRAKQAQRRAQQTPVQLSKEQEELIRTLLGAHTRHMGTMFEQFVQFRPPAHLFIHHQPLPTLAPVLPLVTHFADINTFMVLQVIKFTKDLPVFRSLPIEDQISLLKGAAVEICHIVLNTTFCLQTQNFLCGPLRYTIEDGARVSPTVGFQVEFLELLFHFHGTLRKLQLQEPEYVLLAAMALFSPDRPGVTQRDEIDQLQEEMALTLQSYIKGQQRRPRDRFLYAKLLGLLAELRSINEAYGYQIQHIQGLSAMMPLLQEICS

A short description of experiment [2]: qHTS assay to identify small molecule antagonists of the estrogen related receptor signaling pathway with the pleiotropic PPARgamma coactivator (PGC) from Tox21 10K library - cell viability counter screen (AID 1224840; active means well fitted cell-killing curve with a large enough effect in the repeat runs, not every such curve was filed as active; further: nearly all actives have a fitted effect of over 40% in size). The method, boiled down:
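Compounds in DMSO, alongside positive and negative controls, were pinned onto PGC/ERR cells (2,000 per well). Exposure lasted 17.5 hours at 37 C, followed by a 30-minute CellTiter-Fluor incubation and fluorescence reading.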

The target of experiment [3] is Thyrotropin receptor (Homo sapiens) (UniProt P16473). As to the kind of experiment: qHTS assay to identify small molecule agonists of the thyroid stimulating hormone receptor (TSHR) signaling pathway (AID 1224843; calls by dose curve; further: nearly all actives have a fitted effect of over 45% in size). The method, boiled down:
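Cell line HEK293 with TSHR; density 800/well. Exposure 30 min RT. Readout HTRF cAMP (cAMP-d2/anti-cAMP-cryptate), 1 h RT before reading.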
A general note: In qHTS, concentration-response curves come from the screen itself.

The nature of experiment [4]: qHTS assay to identify small molecule agonists of the hypoxia (HIF-1) signaling pathway - cell viability counter screen (AID 1224844; calls by dose curve; further: nearly all actives have a fitted effect of over 50% in size). The method in brief: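 Luminescent ATP content (CellTiter-Glo, 30 min, room temperature) served as the viability measure in HRE-bla ME-180 cells exposed to compounds for 17 hrs in low-serum medium (0.5% dialyzed FBS).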
Experiment [5] can be described thus: qHTS assay to identify small molecule agonists of H2AX (AID 1224845; active means well fitted activation curve with a large enough effect in the signal ratio in the repeat runs, not every such curve was filed as active; the % refers to the signal ratio). The method, boiled down: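 Wild-type CHO-K1 cells plated overnight, then exposed 3 hr at 37C to compounds at 15 concentrations (0.76% DMSO). Lysed, then HTRF anti-pH2AX(S139)-cryptate/anti-H2AX-d2 detection after 24 hr at room temperature; emissions 665 and 620 nm.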
Experiment [6] is described as follows: qHTS assay to identify small molecule agonists of H2AX - cell viability counter screen (AID 1224847; calls by dose curve; further: top concentration of the series differs between compounds; nearly all actives have a fitted effect of over 30% in size). The method, boiled down:
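CHO-K1 wt, 1000 cells/well, o/n 37C; cpds 15 conc, 3 h 37C, 0.76% DMSO; CellTiter-Glo, 30 min RT, luminescence.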

The nature of experiment [7]: qHTS RealTime-Glo MT Cell Viability Assay in HepG2 cells - 24 hour (AID 1224867). Further: nearly all actives have a fitted effect of over 50% in size. The method, boiled down: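 HepG2 cells were seeded at 600 cells/well together with NanoLuc luciferase and a cell-permeant prosubstrate, preincubated 5 h at 37 C/5% CO2, then pin-dosed with compounds in DMSO. Nonlytic luminescence from viable cells was read at each time point.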
Experiment [8] can be described thus: qHTS RealTime-Glo MT Cell Viability Assay in HEK293 cells - 32 hour (AID 1224868). Further: nearly all actives have a fitted effect of over 50% in size. Further: potency means the concentration at half of the fitted maximal effect. On activity change, negative = cytotoxic: top concentration of the series differs between compounds. The method, boiled down:
(§1)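 HEK293 cells were seeded at 600 cells/well together with NanoLuc luciferase and cell-permeant prosubstrate, preincubated 5 h at 37 C/5% CO2, then given compound in DMSO by pintool. Luminescence from viable-cell prosubstrate reduction was read repeatedly over 40 h.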

A short description of experiment [9]: A CellTox Green Cytotoxicity Assay to monitor cytotoxicity in HEK293 cells - 0 hour (AID 1224869). Further: nearly all actives have a fitted effect of over 50% in size. The method, boiled down: (§2)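 Each value comes from one timepoint of a single continuous run in which HEK293 cells with CellTox Green were exposed to compound for up to 40 h at 37 C, dye fluorescence rising with cell death.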
Experiment [10] in a line: qHTS RealTime-Glo MT Cell Viability Assay in HepG2 cells - 40 hour (AID 1224870). Further: nearly all actives have a fitted effect of over 50% in size. The method in brief: (§3)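 HepG2 cells mixed with RealTime-Glo MT reagents (NanoLuc plus cell-permeant prosubstrate) were seeded at 600 cells/well, incubated 5 h at 37 C/5% CO2, then pinned with compounds in DMSO; nonlytic luminescence tracked viability during 40 h treatment.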
The nature of experiment [11]: A CellTox Green Cytotoxicity Assay to monitor cytotoxicity in HEK293 cells - 40 hour (AID 1224871). Further: nearly all actives have a fitted effect of over 45% in size. The method, boiled down: as §2
Experiment [12] can be described thus: qHTS RealTime-Glo MT Cell Viability Assay in HEK293 cells - 16 hour (AID 1224872). Further: nearly all actives have a fitted effect of over 50% in size. Further: potency means the concentration at half of the fitted maximal effect. On activity change, negative = cytotoxicity: top concentration of the series differs between compounds. The method in brief:
as §1

A short description of experiment [13]: qHTS RealTime-Glo MT Cell Viability Assay in HepG2 cells - 8 hour (AID 1224873). Further: nearly all actives have a fitted effect of over 55% in size. The method in brief: as §3
A short description of experiment [14]: qHTS RealTime-Glo MT Cell Viability Assay in HEK293 cells - 40 hour (AID 1224874). Further: nearly all actives have a fitted effect of over 50% in size. Further: potency means the concentration at half of the fitted maximal effect. As to conditions: RealTime-Glo luminescence; max response: active compounds read low. The method in brief: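 qHTS format; HEK293 cells with NanoLuc/prosubstrate reagent, 37 C/5% CO2 for 5 h pre-dosing; compounds 23 nL in DMSO; luminescence at each time point reflects viable cells.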

Experiment [15] can be described thus: A CellTox Green Cytotoxicity Assay to monitor cytotoxicity in HEK293 cells - 24 hour (AID 1224875). Further: series mostly up to about 77 µM; nearly all actives have a fitted effect of over 45% in size. The method, boiled down:
as §2

A short description of experiment [16]: qHTS assay to identify small molecule agonists of the hypoxia (HIF-1) signaling pathway (AID 1224846; active means well fitted activation curve with a large enough effect in the signal ratio in the repeat runs, not every such curve was filed as active; the % refers to the signal ratio). The method in brief:
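Measured by blue/green FRET after loading CCF4-AM: beta-lactamase expressed from a hypoxia response element in ME-180 cells. Test agents were delivered in DMSO and left 17 hrs; cells had been plated 5 hrs earlier in low-serum (0.5% dialyzed FBS) medium.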

Values without a mark were called inactive. Inconclusive results are not listed. Activity calls are given as the source filed them. Unless noted, the call rests on the fitted dose curve; in most records, active means well fitted curve in the direction sought with a large enough effect in the repeat runs; inconclusive means weak or mixed curves; inactive means no such curve, though single readings can be large; an effect the other way counts as inactive or inconclusive.
On the % scale 0 is the no-effect control and ±100 the full control effect.

Chain of Thyrotropin receptor (Homo sapiens) (P16473 whole entry, looked up): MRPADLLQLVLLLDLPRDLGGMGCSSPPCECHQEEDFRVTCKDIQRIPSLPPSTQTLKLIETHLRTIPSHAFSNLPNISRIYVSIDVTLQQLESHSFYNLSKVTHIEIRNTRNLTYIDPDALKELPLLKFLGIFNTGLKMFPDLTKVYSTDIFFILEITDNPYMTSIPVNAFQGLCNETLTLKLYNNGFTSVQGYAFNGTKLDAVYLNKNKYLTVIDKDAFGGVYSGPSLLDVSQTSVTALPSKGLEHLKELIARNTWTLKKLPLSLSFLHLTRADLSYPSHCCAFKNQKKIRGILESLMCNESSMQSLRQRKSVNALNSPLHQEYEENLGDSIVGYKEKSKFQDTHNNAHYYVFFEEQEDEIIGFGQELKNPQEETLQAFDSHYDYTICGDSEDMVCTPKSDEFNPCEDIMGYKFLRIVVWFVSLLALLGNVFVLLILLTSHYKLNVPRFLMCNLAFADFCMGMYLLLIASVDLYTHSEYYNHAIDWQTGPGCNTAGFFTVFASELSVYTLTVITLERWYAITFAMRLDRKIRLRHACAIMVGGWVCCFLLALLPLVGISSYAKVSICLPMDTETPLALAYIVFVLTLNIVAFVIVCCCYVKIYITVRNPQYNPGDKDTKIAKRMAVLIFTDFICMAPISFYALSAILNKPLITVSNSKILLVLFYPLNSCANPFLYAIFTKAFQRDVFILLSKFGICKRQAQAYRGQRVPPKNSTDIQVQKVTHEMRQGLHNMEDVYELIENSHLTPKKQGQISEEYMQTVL

As for `N[C@@H](Cc1ccc(O)cc1)C(=O)O`, the activation in [1] was -2.78% [at 8.39 µM]; in experiment [3] it was 8.55% [at 8.39 µM]. Also, the viability change, negative = cytotoxic in [2] was 3.49% [at 8.39 µM]; in [13] it was 0.728% [at 6.97 µM]. In addition, the activity change, negative = cytotoxicity in experiment [4] was 2.31% [at 6.97 µM]; in experiment [6] it was 5.12% [at 14 µM]; in experiment [7], -0.685% [at 6.97 µM]; in experiment [12], 0.747% [at 6.97 µM]. For the same compound, the activation (H2AX phosphorylation) in experiment [5] was 0.078% [at 14 µM]. Further, the activity change, negative = cytotoxic was -0.171% [at 6.97 µM] in experiment [8] and 1.47% [at 6.97 µM] in [10]. In addition, the cytotoxicity in experiment [9] is 1.14% [at 6.97 µM]. In [11], the cytotoxicity increase was -0.009% [at 6.97 µM]. Moreover, the max response in [14] was -1.3%. Besides, the activity change in [15] was 2.02% [at 6.97 µM, active compounds read high].

Consider `CC(C)Cn1cnc2c1c(=O)n(C)c(=O)n2C`, for which the Potency entry in experiment [1], in experiment [8], in experiment [9], in [11], in experiment [12] and in [15] was “inactive” each time. Moreover, the call in [2], in experiment [3], in experiment [4], in experiment [5], in experiment [6] and in experiment [7] was inactive. Further, the outcome in experiment [10] and in experiment [13] was inactive. For the same compound, the max response in [14] was 2.8%.

As to `OCCN1CCOCC1`, the Potency entry in experiment [1], in [8], in experiment [9], in experiment [11], in experiment [12] and in [15] was “inactive” each time. The compound was called inactive in [2], in [3], in experiment [4], in [5], in experiment [6] and in [7]. Further, in [10], the call was inactive. Besides, in experiment [14], the max response is 2.9%.

In the case of `O=C(CCCl)NCCc1ccccc1`, the Potency entry in [1], in experiment [8], in experiment [9], in experiment [11], in [12] and in experiment [15] was “inactive” in each case. The compound was called inactive in [2], in experiment [3], in [4], in [5], in experiment [6] and in experiment [7]. Besides, the compound was called inactive in experiment [10]. The max response in [14] was 5.46%.

In the case of `O=C=NCC1CCCC(CN=C=O)C1` (stereo not drawn), the Potency result in [1], in experiment [8], in experiment [11], in [12] and in [15] was “inactive” throughout. Moreover, the call in experiment [2], in experiment [3], in experiment [4], in experiment [5], in [16] and in [7] was inactive. The compound was classed as inactive in [10] and in experiment [13]. The max response in experiment [14] is 1.36%.

`COC(=O)/C=C\C(=O)O`: the Potency entry in experiment [1], in [8], in experiment [11] and in experiment [12] was “inactive” each time. Moreover, the outcome in experiment [2], in experiment [3], in [4], in [5], in [16] and in experiment [7] was inactive. The compound was classed as inactive in [10] and in experiment [13]. In experiment [14], the max response was 0.0191%.

Regarding `Cc1ccc(C(C)NC(=O)[C@@H](NC(=O)OC(C)C)C(C)C)cc1` (stereo partly drawn), the Potency result in experiment [1], in experiment [8], in [9], in experiment [11], in [12] and in experiment [15] was “inactive” throughout. Also, the result in experiment [2], in experiment [3], in experiment [4], in experiment [5], in [16] and in experiment [7] was inactive. The compound was classed as inactive in [10] and in [13]. Also, in experiment [14], the max response was -6.73%.

With `COc1c2occc2c(OC)c2c(=O)cc(C)oc12`, the Potency in [1] is 13.3 µM (active); in experiment [8] it was 9.52 µM (active); in experiment [12] it was 9.52 µM (active); in experiment [14], 9.52 µM (active). Moreover, the outcome in experiment [2], in experiment [3], in [4], in experiment [5], in [6] and in experiment [10] was inactive. Besides, the call in experiment [13] was inactive. In addition, the Potency result in experiment [9], in [11] and in [15] was “inactive” in each case.

For the compound `CCn1cc(C(=O)O)c(=O)c2cnc(N3CCCC3)nc21`, the activation is -0.437% [at 8.39 µM] in [1] and -1.79% [at 8.39 µM] in [3]. Further, the viability change, negative = cytotoxic is 1.85% [at 8.39 µM] in experiment [2] and 5.81% [at 6.97 µM] in experiment [13]. The activity change, negative = cytotoxicity in experiment [4] is 0.904% [at 6.97 µM]; in experiment [6], -5.46% [at 14 µM]; in experiment [12] it was 1.68% [at 6.97 µM]. The activation (H2AX phosphorylation) in experiment [5] was 0.23% [at 14 µM]. Moreover, the activity change, negative = cytotoxic was 10% [at 6.97 µM] in experiment [8] and 1.51% [at 6.97 µM] in [10]. In addition, the cytotoxicity in experiment [9] was 1.5% [at 6.97 µM]. Further, the cytotoxicity increase in experiment [11] is 3.57% [at 6.97 µM]. In [14], the max response is 10.4%. In experiment [15], the activity change was 4.09% [at 6.97 µM, active compounds read high].

As for `CC(=O)Nc1ccc(OC(=O)c2ccccc2OC(C)=O)cc1`, the Potency entry in [1], in experiment [8], in [9] and in experiment [12] was “inactive” throughout. Also, the result in experiment [2], in [3], in experiment [4], in experiment [5], in experiment [6] and in experiment [7] was inactive. Besides, the call in experiment [10] was inactive. Further, the max response in experiment [14] is 3.46%.

On to `O=C(O)c1cc2ccccc2nc1C(=O)O`, for which the Potency result in experiment [1], in [8], in experiment [9], in experiment [11], in [12] and in experiment [15] was “inactive” throughout. For the same compound, the result in experiment [2], in experiment [3], in experiment [4], in [5], in experiment [6] and in [10] was inactive. Besides, the compound was classed as inactive in experiment [13]. The max response in [14] was -2.29%.

On to `C=CCOC(=O)CCCCCC`, for which the Potency result in [1], in [8], in [9], in experiment [11], in experiment [12] and in [15] was “inactive” in each case. The result in experiment [2], in [3], in [4], in experiment [5], in [16] and in experiment [7] was inactive. Besides, the call in experiment [10] was inactive. Moreover, the max response in experiment [14] is 3.28%.

For `CC1(C)O[C@H]2CC(=O)OC[C@]23[C@H]2CC[C@@]4(C)[C@H](c5ccoc5)OC(=O)[C@H]5O[C@]54[C@]2(C)C(=O)C[C@@H]13`, the Potency result in experiment [1], in [8], in [9], in [11], in experiment [12] and in experiment [15] was “inactive” each time. Besides, the result in [2], in [3], in [4], in experiment [5], in [16] and in experiment [7] was inactive. In addition, the outcome in [10] and in experiment [13] was inactive. For the same compound, the max response in experiment [14] was 3.36%.

In the case of `C/C=C(\C)C(C)=O`, the Potency entry in experiment [1], in experiment [8], in experiment [9], in [11], in [12] and in [15] was “inactive” in each case. The compound was classed as inactive in experiment [2], in experiment [3], in [4], in experiment [5], in [16] and in [7]. The compound was classed as inactive in experiment [10] and in experiment [13]. Besides, the max response in experiment [14] is 0.603%.
